Inconclusive results are not listed. The source made the active and inactive calls. Calls come from the whole dose curve; as a rule, active = well fitted cell-killing curve with a large enough effect in the repeat runs; inconclusive = weak or mixed curves, or effect the other way; inactive = flat fitted curve, though single readings scatter.
% is set by controls: 0 for no effect and ±100 for the full control effect; potency is the fitted concentration of half-maximal effect.

This assay can be described thus: cAMP Responsive Elements (CRE) small molecule agonists, cell-based qHTS assay: qHTS cell viability counter screen (AID 2060914). Note: nearly all actives have a fitted effect of over 50% in size. Conditions: CRE-bla HEK293T viability, CellTiter-Glo luminescence, 5 h; series mostly up to 92.4 µM; activity change, negative = cytotoxicity: at the top concentration. The source says:
National Center for Advancing Translational Sciences [NCATS]
Division of Preclinical Innovation [DPI]
U.S. Environmental Protection Agency [EPA]
National Institutes of Environmental Health Sciences [NIEHS]
National Toxicology Program [NTP]
U.S. Food and Drug Administration [FDA]
CREB (cyclic-AMP Responsive Element Binding Protein) is a cellular transcription factor. It binds to certain DNA sequences called cAMP Responsive Elements (CRE) and regulates the transcription of the genes. […] This cell line can be used to find agonists/antagonists of the cyclic AMP signaling pathway. The activation of the report gene under culture conditions can be detected by fluorescence intensity. This cell line has been used to screen the Tox21 10K compound library to identify agonists that induce oxidative stress. The cytotoxicity of the Tox21 compound library against the CRE-bla cell line was tested in parallel by measuring the cell viability using CellTiter-Glo assay (Promega, Madison, WI) in the same wells.
Tox21 Assay Protocol Summary:
CRE-bla Hek 293T cells were suspended in assay medium (DMEM containing 10% dialyzed FBS, 0.1 mM NEAA, 1 mM sodium pyruvate and 25 mM HEPES) and dispensed at 2,000 cells/5 uL /well into 1536-well black wall/clear bottom plates using a Multidrop Combi (ThermoFisher Scientific, Waltham, MA) dispenser. After the assay plates were incubated at 37 C/5% CO2 for 18 hrs, 23 nL of compounds dissolved in DMSO, positive controls or DMSO only was transferred to the assay plate by a pintool workstation (Kalypsys, San Diego, CA). After the plates were incubated at 37 C/5% CO2 for 3 hrs, 1 uL of LiveBLAzer B/G FRET substrate (Invitrogen, Carlsbad, CA) was added to each well using Bioraptr Flying Reagent Dispenser (FRD, Aurora Discovery, San Diego, CA). The plates were incubated at room temperature for 2 h, then fluorescence intensities were measured using an Envision plate reader (PerkinElmer, Shelton, CT) at Excitation 405nm, Emission 460nm and 530nm. The % activity was determined from the ratio of 460nm/530nm. For cell viability readout that measures cytotoxicity, 4 uL /well of CellTiter-Glo reagent was added into the assay plates using Bioraptr FRD. After 30 min incubation at room temperature, the luminescence intensity in the assay plates was measured using a ViewLux (PerkinElmer, Shelton, CT) plate reader.
As for `COC(=O)CCCCCCCC(=O)OC`, the “activity change, negative = cytotoxicity” value is 3.14% (inactive).
Still for that read-out and setting: the same measure for `CC1=C(C)C(=O)C(CCCCC#CCCCC#CCO)=C(C)C1=O`: -16.1% [at 42.5 µM] (inactive); for `O=Cc1ccc(Cl)c(Cl)c1`: -10.6% (inactive).
For the molecule `CCCCCCCCCCCCCCCC(=O)OC(C)C`, the Potency entry is “inactive”.
Take `CN(C)CCN(Cc1ccccc1)c1ccccn1`: the “activity change, negative = cytotoxicity” value is -2.92% [at 42.5 µM] (inactive).
The same measure, in the same setting: the same measure for `O=C(O)CCCC[P+](c1ccccc1)(c1ccccc1)c1ccccc1`: 8.9% [at 42.5 µM] (inactive).
The same measure, in the same setting: under `C#CCN(C)CCCOc1ccc(Cl)cc1Cl` stands 5.06% [at 42.5 µM] (inactive).
Turning to `CCc1cc(C(C)(C)C)c(O)c(C(C)(C)C)c1`, the Potency entry was “inactive”.
With `CCC(=O)C(=O)CC`, the “activity change, negative = cytotoxicity” value is -11.8% (inactive).
The same measure, in the same setting: the same measure for `C[Si]1(C)O[Si](C)(C)O[Si](C)(C)O1`: 11.9% (inactive); for `CC(=O)Nc1ccccc1O`: 5.43% (inactive); for `CCCC(O)C(O)CO` (stereo not given): 18.1% (inactive).
The same measure, in the same setting: under `CC(N=C(NC#N)Nc1ccncc1)C(C)(C)C` (stereo not given) stands 1.43% [at 42.5 µM] (inactive).
Same read-out and setting: under `CCN1CCCC1CNC(=O)c1cc(S(N)(=O)=O)ccc1OC` (stereo not given) stands -13.6% (inactive); under `O=Cc1ccc([N+](=O)[O-])cc1`, 2.23% (inactive); under `Nc1ccc(S(=O)(=O)Nc2ccccc2)cc1`, -1.41% [at 42.5 µM] (inactive).
Take `COc1ccnc(CS(=O)c2nc3ccc(OC(F)F)cc3[nH]2)c1OC` (stereo not given): the “activity change, negative = cytotoxicity” value was -10% [at 42.5 µM] (inactive).
As to `NS(=O)(=O)c1cc2c(cc1Cl)NC(CC1CCCC1)NS2(=O)=O` (stereo not given), the “activity change, negative = cytotoxicity” value was 9.85% [at 42.5 µM] (inactive).
As for `Oc1ccc(N=Nc2ccccc2)cc1`, the “activity change, negative = cytotoxicity” value is -24.8% (inactive).
`Cc1ccc2c(c1)CCCN2`: the “activity change, negative = cytotoxicity” value was -3.52% (inactive).
Turning to `CCCCCCC(C)(C)S`, the Potency entry was “inactive”.
Take `Cc1c(N)c(=O)n(-c2ccccc2)n1C`: the “activity change, negative = cytotoxicity” value was 1.55% [at 42.5 µM] (inactive).
Same read-out and setting: the same measure for `CC(C)=CCCC(C)CCOC=O` (stereo not given): -1.26% (inactive); for `CCCCN1C(=O)c2ccccc2C1=O`: 5.5% (inactive).
As for `Cc1cccc(N(C)C(=S)Oc2ccc3c(c2)CCC3)c1`, the “activity change, negative = cytotoxicity” value is -15.9% [at 42.5 µM] (inactive).
On the same count and under the same terms, under `C[C@@H]1C[C@H]2[C@@H]3CCC4=CC(=O)C=C[C@]4(C)[C@@]3(Cl)[C@@H](O)C[C@]2(C)[C@@]1(OC(=O)c1ccco1)C(=O)CCl` stands 7.27% [at 42.5 µM] (inactive); under `C=CCn1c(=O)n([C@@H]2O[C@H](CO)[C@@H](O)[C@H]2O)c2nc(N)[nH]c(=O)c21`, 0.269% [at 42.5 µM] (inactive); under `CCC(C)S` (stereo not given), 5.15% [at 3.27 µM] (inactive).
Same read-out and setting: the same measure for `OC(CCN1CCCCC1)(c1ccccc1)C1CC2C=CC1C2` (stereo not given): -0.758% [at 42.5 µM] (inactive); for `NS(=O)(=O)c1ccc(C(=O)O)cc1`: -0.044% [at 42.5 µM] (inactive); for `CCCCC(CC)CN` (stereo not given): -10.5% (inactive).
Still for that read-out and setting: under `CCCCCCOc1ccccc1C(N)=O` stands -15% [at 42.5 µM] (inactive).
For `CCCOC(=O)NCCCN(C)C`, the Potency entry is “inactive”.
The same measure, in the same setting: under `CC1CC(OC(=O)c2ccccc2O)CC(C)(C)C1` (stereo not given) stands “inactive”.
Regarding `O=c1cc[nH]cc1`, the “activity change, negative = cytotoxicity” value is 0.59% (inactive).
`Nc1c2c(nc3ccccc13)CCCC2`: the Potency result was “inactive”.
For the molecule `CN(C)CC[C@@H](c1ccc(Br)cc1)c1ccccn1`, the “activity change, negative = cytotoxicity” value is 14.7% [at 42.5 µM] (inactive).
In the case of `O=C(Nc1ccc(Cl)cc1)Nc1ccc(Cl)c(C(F)(F)F)c1`, the Potency was 23.7 µM (active).
Take `CSCC[C@H](NC(=O)[C@H](Cc1c[nH]c2ccccc12)NC(=O)CCNC(=O)OC(C)(C)C)C(=O)N[C@@H](CC(=O)O)C(=O)N[C@@H](Cc1ccccc1)C(N)=O`: the “activity change, negative = cytotoxicity” value is -1.18% [at 42.5 µM] (inactive).
Same read-out and setting: the same measure for `C[C@@]12CCC[C@H]1[C@@H]1CC[C@H]3C[C@@H](O)CC[C@]3(C)[C@H]1CC2`: 0.796% [at 42.5 µM] (inactive).
